# From PubChem BioAssay
# Shown are actives, neighbours in structure and some others; about 2.5% of the full set was active somewhere.
# ULK1 primary – ULK1 kinase inhibitors, primary screen, biochemical, AlphaScreen | AID 1259251, 2017 | inhibition, % at 5.96 µM | 1.9% of 30,000 active | Serine/threonine-protein kinase ULK1 (Homo sapiens), O75385 | AlphaScreen Atg13 phosphorylation by ULK1, luminescence; in the data active = inhibition above about 43%;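 also: 0% = median of compound wells and 100% = no enzyme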
# Target sequence (O75385 whole entry, looked up): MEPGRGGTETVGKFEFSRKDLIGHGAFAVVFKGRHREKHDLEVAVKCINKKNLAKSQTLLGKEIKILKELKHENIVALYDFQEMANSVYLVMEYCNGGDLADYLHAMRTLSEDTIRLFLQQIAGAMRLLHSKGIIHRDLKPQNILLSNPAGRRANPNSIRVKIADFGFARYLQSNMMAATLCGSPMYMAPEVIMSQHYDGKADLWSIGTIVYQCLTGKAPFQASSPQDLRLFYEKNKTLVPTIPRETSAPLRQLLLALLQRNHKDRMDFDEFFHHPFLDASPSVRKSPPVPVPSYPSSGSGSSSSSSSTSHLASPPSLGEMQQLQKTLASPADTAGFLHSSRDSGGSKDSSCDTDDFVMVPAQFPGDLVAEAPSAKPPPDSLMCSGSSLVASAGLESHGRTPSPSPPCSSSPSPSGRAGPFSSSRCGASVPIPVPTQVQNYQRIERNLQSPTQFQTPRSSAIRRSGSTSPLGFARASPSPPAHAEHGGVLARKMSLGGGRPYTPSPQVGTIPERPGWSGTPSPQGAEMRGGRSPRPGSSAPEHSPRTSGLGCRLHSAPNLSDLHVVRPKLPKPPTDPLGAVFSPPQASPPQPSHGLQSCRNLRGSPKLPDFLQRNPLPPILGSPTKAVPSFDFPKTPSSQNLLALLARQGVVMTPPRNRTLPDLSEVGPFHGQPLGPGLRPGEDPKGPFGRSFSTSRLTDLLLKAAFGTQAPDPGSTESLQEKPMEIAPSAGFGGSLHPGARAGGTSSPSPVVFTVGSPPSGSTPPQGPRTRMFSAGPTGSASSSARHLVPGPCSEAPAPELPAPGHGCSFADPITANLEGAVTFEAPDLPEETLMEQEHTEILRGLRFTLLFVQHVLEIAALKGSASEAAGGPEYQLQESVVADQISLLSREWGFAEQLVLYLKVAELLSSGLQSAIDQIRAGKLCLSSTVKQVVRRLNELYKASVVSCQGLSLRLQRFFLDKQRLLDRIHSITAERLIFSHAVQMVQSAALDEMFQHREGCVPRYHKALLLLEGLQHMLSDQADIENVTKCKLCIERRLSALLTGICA
# ASK1 primary – ASK1 kinase inhibitors, primary screen, biochemical, AlphaScreen. inhibition, % at 7.44 µM. Mitogen-activated protein kinase kinase kinase 5 (Homo sapiens), Q99683. 0.99% of 22,000 active. AlphaScreen MKK6 phosphorylation by ASK1, luminescence; in the data active = inhibition above about 35%;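 also: 0% = median of compound wells and 100% = no enzyme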
# Starred values were filed as active, the others as inactive; . = no result given.
SMILES,ULK1 primary,ASK1 primary
c1ccc(OCCNc2nc(Nc3ccncc3)nc3c2ncn3C2CCCCC2)cc1,5,-2
O=C1CCCN1CCCNc1nc(NCc2ccccc2)c2ncn(-c3ccsc3)c2n1,0,-9
CN(C)c1cccc(Nc2nc(NC3CC3)c3[nH]cnc3n2)c1,43*,34
c1ccc(OCCNc2nc(Nc3ccc(-n4ccnc4)cc3)nc3nc[nH]c23)cc1,53*,-10
COc1ccc(-c2oc3ccc(OC)cc3c2C(=O)Nc2ccc3c(c2)OCCO3)cc1,4,.
CN1CCN(C(=O)c2ccc(-c3cccc(C(=O)NCc4ccccc4)n3)cc2)CC1,70*,15
CNC(=O)c1ccccc1Nc1cc(NC(=O)Cc2ccc3c(c2)OCO3)ncc1C(F)(F)F,55*,12
Cc1ncn(-c2ccc(Nc3ncc4cccc(-c5cn[nH]c5C)c4n3)cc2)n1,55*,-21
COc1cccc2c1OCC(c1nc3ccc(-c4cn[nH]c4)cc3c(=O)[nH]1)C2 (stereo not given),9,-35
CC(=O)Nc1ccc(NC(=O)c2cccc(-c3c(C)noc3C)c2)cc1,-6,-4
O=C(Nc1cnn(-c2cccc(C(=O)Nc3ccc(N4CCOCC4)cc3)c2)c1)Nc1ccccc1Cl,3,2
Cn1cc(-c2ccc3cnc(Nc4ccc(-n5cnc(N6CCOCC6)n5)cc4)nc3c2C2CC2)cn1,41,-91
COc1ccc(-c2nc(Nc3ccc(N4CCOCC4)cc3)c3ncn(C(C)C)c3n2)cn1,25,30
CC(=O)Nc1ccc(Nc2nc(NCc3ccc4c(c3)OCO4)nc3c2ncn3C(C)C)cc1,8,15
O=C(Nc1cc(-c2ccncc2)cc2cccnc12)C1COc2ccccc2O1 (stereo not given),9,3
Cn1cc(-c2ccc3cnc(Nc4ccc(-n5cnc(-c6ccc(=O)[nH]c6)n5)cc4)nc3c2)cn1,1,-7
CC(=O)Nc1ccc(Nc2nc(NC3CCC(O)CC3)nc3c2ncn3C(C)C)cc1 (stereo not given),62*,9
COc1cc(N2CCOCC2)ccc1Nc1cc(Nc2ccccc2C(N)=O)c(C)cn1,31,0
Cc1cnc(Nc2cccc(N3CCOCC3)c2)cc1Nc1ccccc1C(N)=O,82*,-4
c1cc(N2CCOCC2)ccc1Nc1nc(NC2CC2)c2ncn(C3CCCCC3)c2n1,7,32
c1cc(OCCN2CCCCC2)cc(-c2n[nH]c3ccc(-c4ncn[nH]4)cc23)c1,45*,-12
O=C1CCc2cc(S(=O)(=O)N3CCCNCC3)ccc2N1,-8,-23
COc1ccc(Nc2nc(NCc3cccc(C(F)(F)F)c3)c3cc(OC)c(OC)cc3n2)cc1,-26,2
CN(C)c1cccc(Nc2nc(Nc3ccccc3)c3[nH]cnc3n2)c1,15,30
COc1ccc(CCNC(=O)c2ccc(-c3cccc(N)c3)s2)cc1,31,-5
SMILES,ULK1 primary,ASK1 primary
NC(CO)C(=O)NNCc1ccc(O)c(O)c1O (stereo not given),65*,.
O=C(Nc1ccccc1)c1cccc(-c2ccc(N3CCOCC3)nc2)n1,-9,-5
COc1cc(-c2cn[nH]c2)cc2c(N(C)C)nc(C3COc4ccccc4O3)nc12 (stereo not given),-26,4
COc1ccc(CCNC(=O)c2ccnc(N3CCCC3CO)c2)cc1 (stereo not given),0,13
Cc1ncn(-c2ccc(Nc3ncc4cccc(-c5cccc6c5ccn6C)c4n3)cc2)n1,-5,-5
O=C(Nc1ccc(F)c(F)c1N1CCC2(CC1)OCCO2)c1ccc(Br)o1,53*,-18
Nc1cccc(-c2cc(NCc3cccc(C(F)(F)F)c3)ncn2)c1,-26,-2
COc1cc(N2CCOCC2)ccc1Nc1cc(Nc2cccnc2)c(C(F)(F)F)cn1,19,30
O=C1CCCN1CCCNc1cc(NCc2ccc3c(c2)OCO3)ncn1,-25,-12
CCOC(=O)c1ccccc1O,54*,.
O=C(Nc1ccc(N2CCOCC2)cc1)c1ccc2nc(Nc3ccccn3)sc2c1,52*,-32
CNC(=O)c1ccccc1Nc1cc(Nc2ccc(N3CCOCC3)cn2)ncc1C(F)(F)F,91*,-7
Cc1cnc(-c2ccccc2)nc1Nc1ccc(N2CCOCC2)cc1,9,13
Cc1cc(NCCOc2ccccc2)nc(N2CCN(c3ccccn3)CC2)n1,-3,-9
O=C(Cc1cn(-c2ccc(NCCCN3CCCC3=O)nn2)c2ccccc12)Nc1ccccc1,2,-3
CNC(=O)c1cc(F)ccc1Nc1cc(Nc2ccc3c(c2)NC(=O)C3)ncc1C(F)(F)F,64*,1
CC(=O)Nc1ccc(Nc2ccnc(NCc3ccc4c(c3)OCO4)n2)cc1,-2,-5
COc1cc2nc(Nc3ccncc3)nc(Nc3ccc(N4CCOCC4)cc3)c2cc1OC,-4,42*
Clc1cnc(Nc2ccc(-n3cnc(N4CCOCC4)n3)cc2)nc1-c1ccno1,7,-29
CCCNc1nc(NCc2cccnc2)ncc1C,6,-6
CC(C)[C@@H](O)C(=O)N[C@H]1CC[C@@H](C(=O)Nc2ccc3[nH]ncc3c2)C1,1,13
COc1cc(Nc2cc(Nc3ccncc3)ncn2)cc(OC)c1OC,62*,17
